According to ChEMBL document CHEMBL3988442, “University of Dundee, Small-Polar-MMV Screening Library” (2021):
Out of some 48,000 compounds screened, about 13,000 (27%) showed an effect of 50% or more. This is one part of the list.

Test system: Wolbachia pipientis
Assay: Anti-Wolbachia Cell-Based Screen
Type: functional
Set-up: scale not given: in the data most compounds retested in dose-response had high values
Details: 5 µM

Compound	Percent Effect [%]
COCC(=O)N1CCCC1c1cc(N2CCN(C(C)=O)CC2)cc(C)n1 (stereo not drawn)	110.9
CCOCC1CN(Cc2ccc3c(c2)OCO3)Cc2ncn(C)c21 (stereo not drawn)	101.2
CCOCC1CN(C(=O)c2cccnc2)Cc2cnn(C)c21 (stereo not drawn)	105
CC(=O)N1CCc2c(nc(-c3ccncc3)nc2N(C)CC(O)CO)C1 (stereo not drawn)	4.037
CC(=O)c1ccc(N2CCCC(CO)(Cc3ccccc3F)C2)nc1 (stereo not drawn)	-130
CCOc1ccccc1C(CC(=O)Nc1ccc(C)cn1)NC(C)=O (stereo not drawn)	-11.24
C[C@H]1CCCCN1CCCNc1nccc(-c2c[nH][nH]c2=O)n1	112
CC(=O)N1CCC(C(=O)NC(C)c2cccc(OC(F)F)c2)CC1 (stereo not drawn)	11.71
O=C(NCc1cccnc1N1CCCC(O)C1)c1ccc2[nH]nnc2c1 (stereo not drawn)	86.94
CCN(C(c1cccnc1)c1ccc2c(c1)CCO2)S(C)(=O)=O (stereo not drawn)	5.843
CCN(CC)c1nc(C)cc(C(=O)Nc2ccc(Br)cc2)n1	134.8
CCn1cc(CNCC(c2ccc(C)s2)N2CCOCC2)cn1 (stereo not drawn)	13.07
CCNC(=O)NC(=O)CN1CCOC(c2cccc(Br)c2)C1 (stereo not drawn)	-11.97
Cn1cnc2c1C(COCC1CC1)CN(Cc1ccsc1)C2 (stereo not drawn)	3.226
CCOCC(O)CN1CCN(C(=O)c2cccc3[nH]ncc23)CC1 (stereo not drawn)	-8.301
CSc1ccc(CN(C(=O)c2cc(C)[nH]c(=O)c2)C2CC2)cc1	12.75
CC(C)=CCN1CCN(S(=O)(=O)c2cn(C)cn2)[C@H]2CS(=O)(=O)C[C@H]21	-6.169
CC(=O)N1CCN(c2cc(CCN)nc(C3CC3)n2)CC1.Cl	89.11
COCCN(CCOC)c1ncccc1Cl	3.894
CSc1ccc(C(=O)N2C[C@H]3CC[C@@H]2CN(Cc2cccnc2)C3)cc1	37.83
Cc1nn(C)c(C)c1NC(=O)CCn1ncc2c(C)cccc21	-5.64

Compound	Percent Effect [%]
Cc1noc([C@@H]2C[C@H](NC(=O)NC3CCCCC3)CN2C)n1	-10.92
CC(=O)N1CCC(n2ccc(-c3cnc(NCC(C)C)nc3)n2)CC1	75.49
COc1cc(C(C)=O)ccc1SCC(=O)Nc1ccccn1	-8.38
Cc1ccc(C(=O)N2CCC3(CC2)COC(COc2ccccn2)C3)o1.O=C(O)C(F)(F)F (stereo not drawn)	2.842
CCOCC1CN(Cc2ccoc2)Cc2cn(CC3CC3)nc21 (stereo not drawn)	25.6
Cc1ccc(S(N)(=O)=O)cc1C(=O)N1CCc2c(ncnc2N(C)C)C1	-11.64
CC(C)c1nc2n(n1)CC(NCc1cc3ccccc3o1)CC2 (stereo not drawn)	-25.06
Cc1cnn(C2CCCN(C(=O)CCCOc3ccccc3F)C2)c1 (stereo not drawn)	143.9
Cc1noc(C)c1CN1CCCC1C(=O)OCc1ccccc1 (stereo not drawn)	4.096
COc1ccccc1N1CCC(CNCc2ccc(C#N)cc2)C1 (stereo not drawn)	109.5
CC(C)c1nnc2n1CCN(CC(=O)N1CCc3ccccc3C1)C2	2.244
Cc1cnn(CC2CCCCN2C(=O)c2ccc3[nH]cnc3c2)c1 (stereo not drawn)	112.2
Cl.O=C(C1CC1)N1CCC2(CC1)CNc1ccc(F)cc12	-2.948
Clc1ccccc1-c1nnc(CSCCN2CCOCC2)o1	-8.486
CC(C)NC(=O)C1CN(C(=O)c2ccco2)CC12CCOCC2 (stereo not drawn)	3.507
CCc1nccn1C1CCCN(C(=O)c2cnn(C)c2C2CC2)C1 (stereo not drawn)	0.8841
O=C(NCCN1CCCC1)c1nc2c(o1)CN(c1ncccn1)C2	-7.93
O=C1CCc2cc(S(=O)(=O)NC(=O)c3ccc4c(c3)CCO4)ccc2N1	-17.2
O=C(O)C(F)(F)F.O=C([C@@H]1CN(Cc2nccs2)C[C@H]2OCC[C@H]21)N1CCOCC1	-26.11
Cn1cc(CNCCc2nccs2)c(-c2cccnc2)n1	5.46
Cc1nc(C(F)(F)F)nc(N2CCC(O)(C(=O)O)CC2)c1C	-14.39

Compound	Percent Effect [%]
COCC(c1cccc(C(F)(F)F)c1)N(C)C(=O)c1cc(C)no1 (stereo not drawn)	-19.18
CSCc1cccc(S(=O)(=O)NCCCn2ccnc2)c1	-11.24
CN(CCc1cnn(C)c1)C(=O)C1COc2ccccc2C1 (stereo not drawn)	12.32
COc1ccccc1CC(=O)NS(=O)(=O)c1ccc(NC(C)=O)cc1	120.5
CCCc1nc(CN(CC)C(=O)c2ccc3[nH]cnc3c2)no1	-17.17
NC(=O)c1cncc(N2CCN(Cc3ccc(F)cc3Cl)CC2)n1	-6.115
COC(=O)CCNC(=O)c1nnn(-c2ccccc2)c1C(F)(F)F	-9.818
CCN(CC)C(CNCc1ccc(C)o1)c1ccco1 (stereo not drawn)	6.767
OCc1csc(N2C[C@@H](CN3CCCCCC3)[C@@H](CO)C2)n1	103.7
CC(OCC1CC1)C(=O)N1CCCN(c2cccnn2)CC1 (stereo not drawn)	-4.711
CC(C)c1ccc(C(O)CN2CCN(Cc3nccn3C)CC2)cc1 (stereo not drawn)	94.53
CC(C)c1cc(N2CCC(NS(C)(=O)=O)C2)nc(C(C)C)n1 (stereo not drawn)	107.7
CC(=O)NCCC1CCCCN1C(=O)c1cccc(CCC(C)(C)O)c1 (stereo not drawn)	90.48
CC1(CNS(=O)(=O)c2cccc(C(=O)N3CCSCC3)c2)COC1	5.198
CCn1nc(C)c2ccn(CC(=O)NCCN3CCCCC3)c(=O)c21	109.9
CCc1ccsc1C(=O)NC(Cc1ccccc1)C(N)=O (stereo not drawn)	1.098
O=C(COC1CCCCC1)N1CCN(C(=O)Cc2ccccn2)CC1	-7.801
CNC(=O)CS(=O)(=O)Cc1coc(-c2ccc(OC)cc2)n1	-17.74
O=C(Cc1ccon1)NC1CC2(CCC2)Oc2ccccc21 (stereo not drawn)	0.8032
Cn1cc(C(C)(O)CNc2ccccn2)cn1 (stereo not drawn)	-0.1049
CCn1ccnc1CN1CCN(Cc2ccc(C#N)cc2)CC1	-17.04
